Sampled rows, rich in hits. Any-hit rate of the full collection: about 21%.
ClpP mod: qHTS Assay for Activators of ClpP. ATP-dependent Clp protease proteolytic subunit (Bacillus subtilis (strain 168)), P80244. purified B. subtilis ClpP, FRET peptide cleavage, 20 min. Potency, µM (titrated, usually from 57.5 µM), inactives show at the highest dose activity change, negative = active. 340,000 compounds, 1.9% hits; active means well fitted falling curve with a large enough effect; inconclusive means small, poorly fitted or top-dose-only effect; inactive means no such curve, though single readings can be large or run the other way; further: potency means the concentration at half of the fitted maximal effect; the source files actives as falling curves though it sought activators and does not explain the sign; nearly all actives have a fitted effect of over 65% in size
Target sequence (P80244 whole entry, looked up): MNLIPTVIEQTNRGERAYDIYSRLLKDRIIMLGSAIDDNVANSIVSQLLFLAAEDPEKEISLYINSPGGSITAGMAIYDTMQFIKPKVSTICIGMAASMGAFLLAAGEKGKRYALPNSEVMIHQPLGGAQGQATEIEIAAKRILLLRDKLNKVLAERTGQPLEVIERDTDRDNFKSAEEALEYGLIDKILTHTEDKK
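ClpP 10 microg/mL final, pH 8 Tris/KCl buffer with BSA, glycerol, Tween-20; compound pinned in; FRET-FV substrate; RT 20 min; Ex320/Em430; ΔFRET vs ADEP 5.8 microM, DMSO, no enzyme.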
DRD3 agonist: qHTS of D3 Dopamine Receptor Agonist: qHTS; max activation, %; D(3) dopamine receptor (Homo sapiens), P35462; AID 652048, 2013; 410,000 compounds, 0.58% hits; D3R DiscoveRx beta-arrestin cells, luminescence, 90 min; in the data active means max activation above about 30%; further: 0% is about no effect
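Agonist mode: compounds and dopamine controls were applied to plated cells for 90 min at 37 degrees C after an overnight attachment at 1500 cells/well. Luminescent read-out followed 30 - 60 minutes at room temperature with DiscoveRx detection reagent.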
DT40 TDP1 no CPT: qHTS for Inhibitors of human tyrosyl-DNA phosphodiesterase 1 (TDP1): qHTS in cells in absence of CPT. DT40 Tdp1-/- hTDP1 cells, no CPT, ATP luminescence, 48 h. Potency, µM (highest dose often 46.2 µM), inactives show at the top dose activity change, negative = growth inhibition, actives largely listed as inhibitors. 420,000 compounds, 15% hits. AID 686978, 2013; further: potency means the concentration at half of the fitted maximal effect; on the % scale 0 is the no-effect control and ±100 the full control effect; nearly all actives have a fitted effect of over 55% in size
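Compound effects on proliferation are scored in DT40 Tdp1-/-;hTDP1 cells in the absence of CPT. ATP levels (CellTiter-Glo luminescence) are recorded after a ≥48 hr, 37 °C incubation.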
IL-1B inflam inh: qHTS for Inhibitors of Inflammasome Signaling: IL-1-beta AlphaLISA Primary Screen; AID 743279, 2014; activity change, % at 57.5 µM; 360,000 compounds, 4.7% hits; THP-1 LPS/ATP IL-1B secretion, AlphaLISA, 16 h; active compounds read low; in the data active means activity change below about -50%; inconclusive means mostly about -30% to -49%; further: on the % scale 0 is the no-effect control and ±100 the full control effect
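Secreted IL-1B measured by AlphaLISA bead assay after 16 h compound exposure of THP-1 cells; compounds (final up to 57.5 uM) added 1 h before LPS (250 ng/mL) and ATP (1.25 mM) stimulation; lower signal means less secretion.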
DT40 TDP1 CPT: qHTS for Inhibitors of human tyrosyl-DNA phosphodiesterase 1 (TDP1): qHTS in cells in presence of CPT | chicken DT40 Tdp1-/-;hTDP1 cells + 20 nM CPT, ATP luminescence, 48 h | Potency, µM (doses to about 46.2 µM), for the others: at the top dose activity change, negative = growth inhibition, most hits filed as inhibitors | 420,000 compounds, 12% hits | AID 686979, 2013; further: potency means the concentration at half of the fitted maximal effect; on the % scale 0 is the no-effect control and ±100 the full control effect; nearly all actives have a fitted effect of over 55% in size
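Cell growth measured by CellTiter-Glo luminescence after a minimum 48 h, 37 C compound exposure with 20 nM CPT in Tdp1-knockout DT40 cells stably expressing hTDP1, seeded 400/well; qHTS titration format.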
D3 antag: qHTS of D3 Dopamine Receptor Antagonist: qHTS; D(3) dopamine receptor (Homo sapiens), P35462; D3R cells, DiscoveRx beta-arrestin luminescence, antagonist mode; active compounds read low; max response, negative = inhibition, %; 360,000 compounds, 2.5% hits; in the data active means max response below about -50%; inconclusive means no clear call, values can overlap the other calls; further: on the % scale 0 is the no-effect control and ±100 the full control effect
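Cells plated overnight at 1500 cells/well, then exposed to library compounds with dopamine controls for 90 minutes at 37 degrees C. DiscoveRx reagent added for 30–60 minutes at room temperature; luminescence read, quantitative HTS format.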
Active calls of the source: *; u = inconclusive; x = no result shown. Unless noted, the call rests on the fitted dose curve; in most records, active means well fitted inhibition curve with a large enough effect; inconclusive means small, poorly fitted or top-dose-only effect; inactive means flat fitted curve, though single readings scatter.

SMILES | ClpP mod | DRD3 agonist | DT40 TDP1 no CPT | IL-1B inflam inh | DT40 TDP1 CPT | D3 antag
Cc1nn(-c2ccccc2)c(Cl)c1/C=N/Nc1nncc(=O)[nH]1 | -0.4% | 1.6 | -8.2% | 0.0 | 4.6% | 0.8
CCC(=O)N1CCCc2cc(S(=O)(=O)N3CCN(c4ncccn4)CC3)ccc21 | -11.9% | -7.8 | u | -1.2 | 14.6µM* | 4.0
Cc1ccccc1CNC(=O)Cn1nc(C)c2nn(-c3ccc(Cl)cc3)c(C)c2c1=O | -14.0% | 5.4 | u | x | u | x
COc1ccc(NC(=O)c2cccnc2N2CCOCC2)cc1 | 2.4% | 2.2 | -3.2% | -2.8 | -17.5% | -4.0
CN1CCN(S(=O)(=O)c2csc(C(N)=O)c2)CC1 | -1.4% | 1.4 | -1.7% | 6.1 | -3.0% | -19.6
O=C(Nc1cccc([N+](=O)[O-])c1)Nc1cccc([N+](=O)[O-])c1 | x | -1.7 | 2.91µM* | -57.0* | 4.61µM* | -17.0
CCCN(CCC)CCCNC(=O)c1ccc(CS(=O)(=O)c2c(Cl)cccc2Cl)o1 | 0.2% | -13.0 | 5.6% | 4.6 | -16.1% | -3.6
c1ccc(CN2CCN(c3ncnc4c3cnn4-c3ccccc3)CC2)cc1 | -3.0% | 2.6 | 18.4µM* | x | 16.4µM* | x
Cc1nnc(N/N=C/c2ccccc2F)n1N | -0.3% | 0.7 | 14.6% | 0.0 | -14.2% | 0.8
CN(C)c1nn2c(-c3ccccc3)nnc2o1 | 0.6% | -12.3 | -25.8% | 3.0 | 0.1% | -18.3
CC1CCCCN1C(=O)CSc1nnc(-c2ccc(Cl)s2)o1 (stereo not drawn) | u | -9.0 | 29.1µM* | -8.2 | u | 33.7
Cn1c(=O)n(C)c2cc(NC(=O)COc3ccc(F)cc3)ccc21 | -0.9% | 13.2 | u | 39.9 | u | 24.5
CCOC(=O)N1CCN(C(=O)COc2cccc3c2CCN(Cc2ccccc2F)C3=O)CC1 | -2.6% | 3.9 | 14.6µM* | -4.8 | 20.6µM* | -10.7
CCOC(=O)c1ccc(NC(=O)c2sc3ccccc3c2Cl)cc1 | -30.0% | 6.0 | -10.1% | x | -8.1% | x
NCCCCCCNS(=O)(=O)c1ccc2c(Cl)cccc2c1 | -1.1% | x | 11.2µM* | x | 13.3µM* | x
C[C@@H]1CN([C@@H](C)CO)C(=O)CCCn2nncc2CO[C@H]1CN(C)C(=O)NC1CCCCC1 | 2.4% | -4.5 | -9.6% | 31.6 | -0.9% | -2.8
CNC(=O)c1ccc(Nc2nnc(-c3ccc(C)c(S(=O)(=O)N4CCCCC4)c3)c3ccccc23)cc1 | u | -2.6 | -2.9% | x | 1.0% | x
Cc1ccc(S(=O)(=O)N(C)C)cc1NC(=O)CSc1ncc(C(F)(F)F)cc1Cl | 0.7% | -6.6 | u | u | u | -11.6
COc1ccc(-c2cc(C(=O)Nc3ccc(C(N)=O)cc3)c3ccccc3n2)cc1 | x | 2.7 | 6.51µM* | x | 8.2µM* | 15.3
COc1ccc(OCCN2CCC(C(=O)NC(c3ccc(OC)cc3)c3ccccn3)CC2)cc1 (stereo not drawn) | 0.2% | -21.9 | -23.0% | -7.8 | -13.8% | -66.8*
Cc1[nH]c2ccccc2c1SCCN | -6.3% | -5.0 | u | -14.8 | u | -4.0
Cc1nc2ccc(S(=O)(=O)NCC(=O)Nc3ccc(F)cc3)cc2s1 | -2.9% | 8.9 | 7.2% | -7.5 | -6.3% | -12.6
CCOc1ccc(CN2CCN(CC3CC3)CC2CCO)cc1 (stereo not drawn) | -1.0% | -11.6 | u | 7.9 | -5.1% | -14.8

From PubChem
